Source: PubChem BioAssay (NCI)
The panel holds about 79,000 compounds, 15% with a hit somewhere; the sample as a whole holds those more often. Values without a mark were called inactive. Calls of active or inactive are those of the source. Cut-off read from the data, not from the text of the source: active = growth inhibition above about 70%; inactive = the rest.

Key:
[1] = NCI Yeast Anticancer Drug Screen. Data for the rad50 strain (AID 155);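 note: 0% = growth of vehicle-only cultures of the same strain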; details: S. cerevisiae rad50 strain growth inhibition, stronger effect = higher value
Summary of the method: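 DNA repair mutant yeast, compound exposure, growth read-out; inhibition is taken relative to vehicle.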

[2] = NCI Yeast Anticancer Drug Screen. Data for the mec2-1 strain (AID 157); details: S. cerevisiae mec2-1 strain, stronger effect = higher value
Summary of the method: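 Test agents were screened against the mec2-1 yeast strain, with defined DNA repair or cell cycle alteration. Growth was scored as inhibition against vehicle-only controls.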

[3] = NCI Yeast Anticancer Drug Screen. Data for the sgs1 mgt1 strain (AID 161);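 note: 0% = growth of cultures given vehicle only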; details: S. cerevisiae sgs1 mgt1 strain, stronger effect = higher value
Summary of the method: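 Test agents were incubated with a DNA-repair-mutant yeast strain. Growth was then read and compared against vehicle-treated controls.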

[4] = NCI Yeast Anticancer Drug Screen. Data for the cln2 rad14 strain (AID 165);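 note: 0% = growth equal to vehicle treated cultures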; details: S. cerevisiae cln2 rad14 strain, stronger effect = higher value
Summary of the method: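 Growth of compound-exposed yeast (cln2 rad14 genotype) measured and expressed as inhibition relative to vehicle.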

[5] = NCI Yeast Anticancer Drug Screen. Data for the bub3 strain (AID 167); details: S. cerevisiae bub3 mutant strain, stronger effect = higher value
Summary of the method: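 In this screen, a yeast mutant lacking normal mitotic checkpoint function is challenged with compound. Relative growth versus vehicle gives the inhibition value.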

[6] = NCI Yeast Anticancer Drug Screen. Data for the mlh1 rad18 strain (AID 175); details: S. cerevisiae mlh1 rad18 strain growth inhibition, stronger effect = higher value
Summary of the method: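 In this whole-cell yeast screen, a strain with altered DNA damage repair is challenged with compound, and its growth is measured against matched vehicle-treated controls.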

[7] = at 5.0 µM (retest, dose inferred, filed as 0.5)
[8] = at 50.0 µM (retest, dose inferred, filed as 5.0)

| Compound | growth inhibition [1, 7] | growth inhibition [1, 8] | growth inhibition ([1]; at 50.0 µM) | growth inhibition [2, 7] | growth inhibition [2, 8] | growth inhibition ([2]; at 50.0 µM) | growth inhibition [3, 7] | growth inhibition [3, 8] | growth inhibition ([3]; at 50.0 µM) | growth inhibition [4, 7] | growth inhibition [4, 8] | growth inhibition ([4]; at 50.0 µM) | growth inhibition [5, 7] | growth inhibition [5, 8] | growth inhibition ([5]; at 50.0 µM) | growth inhibition [6, 7] | growth inhibition [6, 8] | growth inhibition ([6]; at 50.0 µM) |
| --- | --- | --- | --- | --- | --- | --- | --- | --- | --- | --- | --- | --- | --- | --- | --- | --- | --- | --- |
| CC(C)(N=Nc1ccc([N+](=O)[O-])cc1)[N+](=O)[O-] | 26% | 97% (active) | 95.8% (active) | 12% | 99% (active) | 53.6% | 18% | 98% (active) | 83.3% (active) | 15% | 99% (active) | 97.2% (active) | 21% | 99% (active) | 47.4% | 23% | 99% (active) | 96.7% (active) |
| CC1OC2CC(=O)OC2C2=C1C(=O)c1c(O)cccc1C2=O (configuration not stated) | 99% (active) | 99% (active) | 91.8% (active) | 100% (active) | 99% (active) | 93% (active) | 99% (active) | 99% (active) | 92.6% (active) | 99% (active) | 99% (active) | 91.4% (active) | 99% (active) | 99% (active) | 91.4% (active) | 99% (active) | 99% (active) | 91.7% (active) |
| S=c1nc(N2CCCCC2)ss1 | 41% | 94% (active) | 95.2% (active) | 1% | 75% (active) | 66% | 18% | 93% (active) | 97.2% (active) | 17% | 70% (active) | 57.9% | 17% | 97% (active) | 46.5% | 24% | 94% (active) | 97.2% (active) |
| CCc1nc(N)nc(N)c1-c1ccc(NCCN)c([N+](=O)[O-])c1 | -20% | -26% | 98.7% (active) | -3% | 5% | 98.7% (active) | -28% | -22% | 98.8% (active) | -7% | -34% | 98.5% (active) | 2% | -28% | 98% (active) | -31% | -40% | 98.9% (active) |
| C/C(CCSCc1ccccc1)=N/NC(N)=S | 6% | 44% | 41.8% | 4% | 65% | 55.9% | 6% | 78% (active) | 63.9% | -5% | 45% | 33.2% | -1% | 65% | 54.1% | 7% | 76% (active) | 66.7% |
| COc1cc2c(cc1O)C1Cc3ccc(OC)c(O)c3C(C2)N1C (configuration not stated) | 22% | 21% | 66.3% | 22% | 10% | -3.45% | 16% | 13% | -4.65% | 22% | 19% | -5.45% | 16% | 24% | -5.65% | 23% | 20% | -68% |
| COc1ccc(-n2c(=O)c3[nH]c(=S)[nH]c3n(-c3ccc(OC)cc3)c2=S)cc1 | 21% | 25% | 25.5% | 1% | 16% | 44% | 7% | 23% | -47.7% | 3% | 25% | -1% | -44% | 13% | -41.8% | 14% | 19% | -29.9% |
| Nc1ccccc1SCc1csc(-c2ccc(Cl)cc2)n1 | -4% | 98% (active) | 97.9% (active) | -3% | 98% (active) | 97.3% (active) | 2% | 98% (active) | 98.5% (active) | -10% | 97% (active) | 97.2% (active) | 2% | 98% (active) | 97.1% (active) | 2% | 98% (active) | 97.6% (active) |
| CC(N)C(O)c1ccc2ccc3ccccc3c2c1 (configuration not stated) | -35% | 96% (active) | 63.7% | 0% | 96% (active) | 3.65% | 0% | 96% (active) | 64.8% | -13% | 36% | 38.7% | 6% | 97% (active) | 66.9% | 11% | 98% (active) | 58.1% |
| CN(C)CC1CC/C(=C\c2ccc(O)cc2)C1=O (configuration not stated) | 11% | 78% (active) | 89.2% (active) | -19% | 98% (active) | 93.7% (active) | -4% | 98% (active) | 91.6% (active) | 24% | 53% | 77.6% (active) | -26% | 97% (active) | 91.9% (active) | 19% | 92% (active) | 90.6% (active) |
| O=C1Nc2ccccc2/C1=C/c1ccc(Cl)c(Cl)c1 | -1% | 71% (active) | 78.3% (active) | -8% | 89% (active) | 80.3% (active) | -4% | 73% (active) | 65.5% | 20% | 94% (active) | 74.1% (active) | -10% | 94% (active) | 74.7% (active) | 5% | 89% (active) | 78% (active) |
| COC(=O)c1nc(=S)[nH]c(C(=O)OC)c1C(=O)c1ccccn1 | 7% | 93% (active) | 82% (active) | -3% | 84% (active) | 75% (active) | 0% | 87% (active) | 84.5% (active) | 2% | 84% (active) | 70.5% (active) | 6% | 86% (active) | 82.8% (active) | -15% | 91% (active) | 89.1% (active) |
| CCC1OC(OC)C=CC1=O (configuration not stated) | -1% | -8% | 90% (active) | -10% | -25% | 94% (active) | -14% | -19% | 90.2% (active) | 18% | 15% | 90.5% (active) | -6% | -15% | 90.3% (active) | -16% | -30% | 91.8% (active) |
| CC(C)CC(NC(=O)COc1c(Cl)cc(Cl)c(Cl)c1Cl)C(=O)O (configuration not stated) | 0% | 8% | 13% | -1% | 39% | -8.6% | -1% | 12% | -32.6% | 4% | 19% | 3.35% | 5% | 10% | 1% | -2% | 12% | 25.9% |
| CC12CC(Br)(Br)C(=O)C3C1CCCC32 | 51% | 31% | 48.9% | 48% | 60% | 41% | 37% | -38% | 86.8% (active) | 49% | 35% | 75.7% (active) | 74% (active) | 59% | 87% (active) | 74% (active) | 79% (active) | 87% (active) |
| Clc1ccc(N=Cc2c3ccccc3cc3ccccc23)c(Cl)c1 | 0% | -3% | 79.7% (active) | 3% | 2% | 85.4% (active) | -5% | 5% | 87.4% (active) | 15% | 22% | 31% | 2% | 29% | 79.5% (active) | -7% | 44% | 77.5% (active) |
| CCC[CH2][Sn]([CH2]CCC)([O]C(=O)c1cccc(F)c1)[O]C(=O)c1cccc(F)c1 | 26% | 26% | 51.5% | -2% | -2% | 33.5% | -1% | -1% | 73.2% (active) | 10% | 10% | 14.9% | -2% | -2% | 49.9% | -1% | -1% | 53% |
| CCCCCC/C=C\CCCCCCCCCC1=C(CN2CCN(C)CC2)C(=O)C=C(OC)C1=O | 24% | 97% (active) | 89.2% (active) | 24% | 98% (active) | 91.8% (active) | 99% (active) | 98% (active) | 90.3% (active) | 97% (active) | 98% (active) | 89.2% (active) | 99% (active) | 98% (active) | 91% (active) | 54% | 97% (active) | 88.8% (active) |
| COc1cccc2c1C(=O)c1c(O)c(COC3CC(N)C(O)C(C)O3)cc(O)c1C2=O (configuration not stated) | 14% | 89% (active) | 96.7% (active) | 14% | 96% (active) | 73% (active) | 13% | 80% (active) | 99.3% (active) | 3% | 42% | 50.6% | 7% | 40% | 98% (active) | 12% | 53% | 98.3% (active) |
